According to PubChem BioAssay AID1159580 (chemical genetic matrix, 2015):
Values joined by “and” are separate entries in the source; they are usually repeats but may differ in a detail not shown here. Identical values can stand only once. In all, about 5,500 compounds went through this assay and about 2,000 (36%) were called active. Not shown: some 18% with an inconclusive outcome. No stated cut-off is given here; in the data, active means normalized growth mostly below about 0.91 (no sharp cut-off); inconclusive means no clear call, values can overlap the other calls; inactive means mostly above about 0.92. The list shows a part of the results.

Assay: chemical genetic growth profiling, strain panel (AID 1159580);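 further: tested at 20 µM; growth read once vehicle control cultures reached saturation at 30 °C; 1 = growth at the plate median or of vehicle wells; lower values mean less growth of the strain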
Conditions: S. cerevisiae deletion strains, growth OD

Measured: normalized growth

NC(N)=Nc1nc(CSCCC(N)=NS(N)(=O)=O)cs1
inactive: locus YAL013W, strain DEP1, hits give low values 1 | locus YAL021C, strain ccr4, hits give low values 0.996 | locus YAL026C, strain drs2, hits give low values 0.995 | locus YAL030W, strain snc1, hits give low values 0.982 | locus YAL040C, strain CLN3, hits give low values 0.997 | locus YBL061C, strain skt5, hits give low values 0.978 | locus YBR009C, strain hhf1, hits give low values 1.01 | locus YBR021W, strain FUR4, hits give low values 0.996 | locus YBR023C, strain chs3, hits give low values 0.997 | locus YBR171W, strain sec66, hits give low values 0.958 | locus YBR229C, strain ROT2, hits give low values 1 | locus YBR231C, strain swc5, hits give low values 0.959 | locus YBR279W, strain paf1, hits give low values 0.997 | locus YCL011C, strain gbp2, hits give low values 0.993 | locus YCL016C, strain dcc1, hits give low values 0.992 | locus YCL029C, strain bik1, hits give low values 1.02 | locus YCL061C, strain MRC1 (second series), hits give low values 1.01 | locus YCL069W, strain vba3, hits give low values 0.991 | locus YCR088W, strain abp1, hits give low values 0.978 | locus YDL005C, strain med2, hits give low values 0.974 | locus YDL035C, strain GPR1, hits give low values 1 | locus YDL040C, strain nat1, hits give low values 0.969 | locus YDL074C, strain BRE1, hits give low values 1.03 | locus YDL101C, strain DUN1, hits give low values 1.01 | locus YDL134C, strain PPH21, hits give low values 1.01 | locus YDL185W, strain tfp1, hits give low values 1.01 | locus YDL192W, strain arf1, hits give low values 1.01 | locus YDR001C, strain nth1, hits give low values 0.972 | locus YDR069C, strain doa4, hits give low values 0.968 | locus YDR101C, strain arx1, hits give low values 1.01 | locus YDR137W, strain rgp1, hits give low values 1 | locus YDR150W, strain NUM1, hits give low values 0.996 | locus YDR159W, strain sac3, hits give low values 0.986 | locus YDR162C, strain NBP2, hits give low values 1.01 | locus YDR195W, strain ref2 0.969 | locus YDR297W, strain sur2, hits give low values 0.997 | locus YDR318W, strain mcm21, hits give low values 1.02 | locus YDR334W, strain swr1, hits give low values 0.967 | locus YDR335W, strain msn5, hits give low values 0.968 | locus YDR363W, strain ESC2, hits give low values 0.999 | locus YDR388W, hits give low values 1.01 | locus YDR392W, strain spt3, hits give low values 1.02 | locus YDR502C, strain sam2, hits give low values 1 | locus YEL003W, strain gim4, hits give low values 0.983 | locus YEL037C, strain rad23, hits give low values 0.975 | locus YEL061C, strain CIN8 (second series), hits give low values 0.992 | locus YEL061C, strain CIN8, hits give low values 1.01 | locus YER002W, strain NOP16, hits give low values 1 | locus YER015W, strain faa2, hits give low values 0.986 | locus YER016W, strain bim1, hits give low values 1.01 | locus YER110C, hits give low values 1.01 | locus YER111C, strain swi4, hits give low values 0.991 | locus YER155C, strain BEM2 (second series), hits give low values 0.988 | locus YER155C, strain BEM2, hits give low values 1 | locus YER167W, strain BCK2, hits give low values 1.01 | locus YFR010W, strain ubp6, hits give low values 1 | locus YGL078C, strain dbp3, hits give low values 1 | locus YGL086W, strain mad1, hits give low values 0.996 | locus YGL167C, strain pmr1, hits give low values 0.961 | locus YGL173C, strain kem1, hits give low values 0.976 | locus YGL227W, strain vid30, hits give low values 0.964 | locus YGL240W, strain doc1, hits give low values 0.973 | locus YGL248W, strain PDE1, hits give low values 0.985 | locus YGL253W, strain hxk2, hits give low values 0.991 | locus YGR078C, strain PAC10, hits give low values 1.03 | locus YGR229C, strain SMI1, hits give low values 0.989 and 0.992 | locus YGR252W, strain gcn5, hits give low values 0.993 | locus YHR013C, strain ard1, hits give low values 1.01 | locus YHR027C, strain rpn1, hits give low values 0.993 | locus YHR030C, strain SLT2, hits give low values 1.01 and 0.989 | locus YHR079C, strain IRE1 (second series), hits give low values 1.01 | locus YHR079C, strain IRE1, hits give low values 0.972 | locus YHR094C, strain hxt1, hits give low values 1.01 | locus YHR129C, strain ARP1, hits give low values 1.01 | locus YHR142W, strain chs7, hits give low values 0.959 | locus YHR200W, strain rpn10, hits give low values 1.01 | locus YIL066C, strain RNR3, hits give low values 1.01 | locus YIL073C, strain SPO22, hits give low values 1.04 | locus YIL125W, strain kgd1, hits give low values 1 | locus YIR030C, strain dcg1, hits give low values 1.01 | locus YJL092W, strain hpr5, hits give low values 0.987 | locus YJL095W, strain BCK1 (second series), hits give low values 0.993 | locus YJL095W, strain BCK1, hits give low values 1.04 and 0.984 | locus YJL115W, strain asf1, hits give low values 0.983 | locus YJL129C, strain trk1, hits give low values 0.944 | locus YJL134W, strain LCB3, hits give low values 1 | locus YJL154C, strain vps35, hits give low values 0.983 | locus YJL164C, strain tpk1, hits give low values 1.01 | locus YJL166W, strain qcr8, hits give low values 0.981 | locus YJL168C, strain set2, hits give low values 1.01 | locus YJL187C, strain SWE1 (second series), hits give low values 1.02 | locus YJL187C, strain SWE1, hits give low values 0.984 | locus YJR043C, strain POL32, hits give low values 1.01 | locus YJR066W, strain TOR1, hits give low values 0.921 | locus YJR075W, strain HOC1, hits give low values 1.01
